Experimental data from PubChem BioAssay (Tox21).
Inconclusive results are not listed. Where a call stands in place of a potency, no number is given. Active and inactive are the calls of the source. Calls follow the shape of the full dose curve.

Assay: p53 small molecule agonists, cell-based qHTS assay with human liver microsomes (AID 1963577);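 also: p53 response element beta-lactamase reporter cells with liver microsomes plus NADPH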
Conditions: HCT-116 p53RE-bla with human liver microsomes, ratio, 16 h; series mostly up to 66 µM
Source text: National Center for Advancing Translational Sciences [NCATS]
Division of Preclinical Innovation [DPI]
U.S. Environmental Protection Agency [EPA]
National Institutes of Environmental Health Sciences [NIEHS]
National Toxicology Program [NTP]
U.S. Food and Drug Administration [FDA]
p53, a tumor suppressor protein, is activated following cellular insult, including DNA damage and other cellular stresses. The activation of p53 regulates cell fate by inducing DNA repair, cell cycle arrest, apoptosis, or cellular senescence. The activation of p53, therefore, is a good indicator of DNA damage and other cellular stresses. […] The activation of the reporter gene under culture conditions can be detected by fluorescence intensity.
Tox21 Assay Protocol Summary:
The p53RE-bla cells were dispensed at 4,000cells/3ul/well in 1536-well black-clear bottom plates. After the assay plates were incubated at 37 C, 5% CO2 incubator for 5 hours, 23 nL of compounds dissolved in DMSO, positive controls or DMSO only was transferred to the assay plate. Following compound addition, 3 uL of human liver microsomes (XenoTech, Kansas City, KS) at final concentration of 0.5 mg/mL and 1uL of Beta-Nicotinamide adenine dinucleotide 2-phosphate (NADPH) at final concentration of 0.5 mg/mL were transferred to the assay plate. The plates were incubated at 37 C for 16 hours. 1 uL of LiveBLAzer detection mixture was added to each well and the plates were incubated at room temperature in the dark for 2 h.
For `CCCCCCC(C)(C)C(=O)O`, the Potency was “inactive”. With `CC1CCC(C(C)(C)S)C(=O)C1` (stereo not given) the Potency was “inactive”. For `CCC(=O)c1ccc(O)cc1`, the Potency was “inactive”. For `N#Cc1ccc(C2CCCc3cncn32)cc1` (stereo not given), the Potency was “inactive”. In the case of `Nc1cc([N+](=O)[O-])ccc1Cl`, the Potency is reported as “inactive”. For `O=C(O)c1cccnc1C(=O)O`, the Potency was “inactive”. With `CCCCCCCCCOS(=O)(=O)O` the Potency was “inactive”. For `CCCc1ccc(O)cc1`, the Potency was “inactive”. With `O=C(O)c1cc2ccccc2nc1C(=O)O` the Potency was “inactive”. In the case of `BrC1CCC(Br)C(Br)CCC(Br)C(Br)CCC1Br` (stereo not given), the Potency is reported as “inactive”. With `O=C(C(=O)c1ccccc1)c1ccccc1` the Potency was “inactive”. For `CC[C@H](c1ccc(O)cc1)[C@@H](CC)c1ccc(O)cc1`, the Potency was “inactive”. With `CCCCC1CCC(O)CC1` (stereo not given) the Potency was “inactive”. In the case of `CC(=O)SC[C@@H](C)C(=O)N1CCC[C@H]1C(=O)N[C@@H](Cc1ccccc1)C(=O)O`, the Potency is reported as “inactive”. For `CCCCCCCCCCCCCC`, the Potency was “inactive”. In the case of `O=C(O)/C=C/c1ccccc1`, the Potency is reported as “inactive”. For `CCC(=O)OC(C)c1ccccc1` (stereo not given), the Potency was “inactive”. For `O=C(O)c1cc(C(=O)O)cc([N+](=O)[O-])c1`, the Potency was “inactive”. For `C=COCCCC`, the Potency was “inactive”. With `Cc1ccc(N)cc1[N+](=O)[O-]` the Potency was “inactive”. For `O=Nc1ccc(Nc2ccccc2)cc1`, the Potency was “inactive”. For `CC(=O)OC/C=C/c1ccccc1`, the Potency was “inactive”. In the case of `CCCC(C)CO` (stereo not given), the Potency is reported as “inactive”. With `COc1cc(C)c(Cc2cnc(N)nc2N)cc1OC` the Potency was “inactive”. In the case of `CCCCC(CC)C(=O)OCCOCCOCCOC(=O)C(CC)CCCC` (stereo not given), the Potency is reported as “inactive”. In the case of `COC(OC)OC`, the Potency is reported as “inactive”. With `CC(C)(C)C(=O)OCOP(=O)(COCCn1cnc2c(N)ncnc21)OCOC(=O)C(C)(C)C` the Potency was “inactive”. In the case of `CC1CCCC(=O)C1=O` (stereo not given), the Potency is reported as “inactive”. With `CCCCCCCOC(C)=O` the Potency was “inactive”. With `CCCC(O)C(O)CO` (stereo not given) the Potency was “inactive”. For `CCCCC(O)/C=C(C)/C=C/C=C/C(=O)N1CCCC1=O` (stereo not given), the Potency was “inactive”. For `CCCCCC1CCC(=O)O1` (stereo not given), the Potency was “inactive”. With `CCCCc1ncc(/C=C(\Cc2cccs2)C(=O)O)n1Cc1ccc(C(=O)O)cc1` the Potency was “inactive”. For `Cc1cccc2c1ccc1ccccc12`, the Potency was “inactive”. For `c1ccc2ncccc2c1`, the Potency was “inactive”. For `CCOC(=O)CN`, the Potency was “inactive”. For `CC(C)CC(O)Cc1ccccc1` (stereo not given), the Potency was “inactive”. In the case of `COc1ccc(Cl)cc1C`, the Potency is reported as “inactive”. In the case of `NS(=O)(=O)c1ccc(N2CCCCS2(=O)=O)cc1`, the Potency is reported as “inactive”. With `CC(C)(CCC(=O)O)C(=O)O` the Potency was “inactive”.
